The nature of assay [1]: HepG2 liver cancer cell viability effects, profiling panel, resazurin fluorescence, 24 h, PK04 Diversity Set (AID 1172). Also: test concentration not given here. The conditions noted are these: higher = more signal. (The colour change of resazurin is a common sign of viable cells or microbes.)
Assay [2] in a line: basal S. cerevisiae growth modulation, no modifier, primary screen, OD600, strain BY4716, 24 h, basal condition (AID 1173). The conditions noted are these: OD600, 24 h, higher = more signal, called active from +8 up or from −8 down.
Assay [3] can be described thus: MM1S myeloma cell viability, profiling panel, resazurin fluorescence, basal, 24 h, PK04 Diversity Set (AID 1174).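 Also: MM1S multiple myeloma cell line; test concentration not given here.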 The conditions noted are these: higher = more signal, called active from +8 up or from −8 down.
For assay [4], the target named is Dihydroorotate dehydrogenase (quinone), mitochondrial (Plasmodium falciparum (isolate 3D7)) (UniProt Q08210). Briefly: PfDHODH enzyme inhibitors, primary screen, biochemical, C-terminal His tag, absorbance 600 nm (AID 1175).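 Also: recombinant parasite enzyme with a five histidine tag at its C terminus; test concentration not given here.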 The conditions noted are these: DCIP absorbance 600 nm, higher = more signal, called active from +8 up or from −8 down.
Dihydroorotate dehydrogenase (quinone), mitochondrial (Plasmodium falciparum (isolate 3D7)), sequence (Q08210 whole entry, looked up): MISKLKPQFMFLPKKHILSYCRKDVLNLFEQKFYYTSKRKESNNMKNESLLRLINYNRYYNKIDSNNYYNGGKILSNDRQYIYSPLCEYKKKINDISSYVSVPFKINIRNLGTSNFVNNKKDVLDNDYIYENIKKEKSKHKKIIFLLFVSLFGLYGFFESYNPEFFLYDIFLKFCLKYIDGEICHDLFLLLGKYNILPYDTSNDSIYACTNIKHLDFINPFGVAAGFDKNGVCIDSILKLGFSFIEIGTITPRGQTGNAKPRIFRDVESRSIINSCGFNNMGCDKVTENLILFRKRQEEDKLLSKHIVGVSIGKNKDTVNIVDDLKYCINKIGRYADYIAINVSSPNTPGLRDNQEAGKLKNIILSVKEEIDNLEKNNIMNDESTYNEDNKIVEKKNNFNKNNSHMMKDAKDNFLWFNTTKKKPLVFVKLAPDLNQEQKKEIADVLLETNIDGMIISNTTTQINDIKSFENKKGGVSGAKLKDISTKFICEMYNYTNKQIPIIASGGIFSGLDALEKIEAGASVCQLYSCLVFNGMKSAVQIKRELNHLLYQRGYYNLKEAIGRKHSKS
Assay [5] in a line: P. aeruginosa biofilm formation inhibitors, primary screen, strain PAO1, LB-PBS medium, absorbance 600 nm (AID 1176). Also: test concentration not given here. Particulars: P. aeruginosa PAO1 growth/biofilm, A600, 12 h; higher = more signal.
Assay [6] is described as follows: S. cerevisiae RM11-1a growth modifiers, primary screen, strain RM11-1a, OD600, basal, 24 h (AID 1177).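 Also: cultures grown under basal conditions with no added stressor; test concentration not given here.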 Particulars: OD600, 24 h, higher = more signal, called active from +8 up or from −8 down.
Assay [7] can be described thus: E. coli acrAB mutant growth effects, primary screen, E. coli filamentation inducers, strain DRC39, OD650, 24 h (AID 1178).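 Also: growth measured as culture turbidity by optical density at 650 nm; test concentration not given here.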 Particulars: higher = more signal, called active from +8 up or from −8 down.
A short description of assay [8]: E. coli acrAB mutant growth effects, primary screen, E. coli filamentation inducers, strain DRC39, OD650, 48 h (AID 1179).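 Also: screen aims at cell division blockers that make cells filament.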 The conditions noted are these: E. coli DRC39 delta-acrAB growth, higher = more signal, called active from +8 up or from −8 down.
Assay [9] is described as follows: RPMI8226 myeloma cell viability, profiling panel, resazurin fluorescence, basal, 24 h, PK04 Diversity Set (AID 1180).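 Also: RPMI8826 multiple myeloma cell line at 5000 cells per well; test concentration not given here.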 Particulars: higher = more signal.
Assay [10] addresses E3 ubiquitin-protein ligase XIAP (Homo sapiens) (UniProt P98170). Briefly: XIAP binders, primary screen, biophysical, small-molecule microarray, fluorescence 635 nm (AID 1181).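 Also: score merges 667 nm emission and signal to noise over triplicate slides.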 The conditions noted are these: small-molecule microarray binding, higher = more signal.

The source made the active and inactive calls. Unless noted, no rule for the calls is given here.

E3 ubiquitin-protein ligase XIAP (Homo sapiens), sequence (P98170 whole entry, looked up): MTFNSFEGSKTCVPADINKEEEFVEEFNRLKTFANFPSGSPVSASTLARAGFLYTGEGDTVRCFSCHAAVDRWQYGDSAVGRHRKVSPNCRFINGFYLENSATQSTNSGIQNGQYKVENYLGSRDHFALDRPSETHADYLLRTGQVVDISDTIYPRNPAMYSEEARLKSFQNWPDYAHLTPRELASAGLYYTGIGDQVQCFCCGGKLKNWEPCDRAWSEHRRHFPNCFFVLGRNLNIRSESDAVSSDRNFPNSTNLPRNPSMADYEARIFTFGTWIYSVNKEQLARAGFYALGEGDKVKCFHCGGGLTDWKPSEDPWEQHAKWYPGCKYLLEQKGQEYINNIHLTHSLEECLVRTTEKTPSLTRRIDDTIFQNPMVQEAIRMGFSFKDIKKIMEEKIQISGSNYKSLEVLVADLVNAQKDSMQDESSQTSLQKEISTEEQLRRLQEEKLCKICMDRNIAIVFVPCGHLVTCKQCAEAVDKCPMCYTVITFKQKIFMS

Regarding `CC1(C)OCC(C(O)C2=CCCCC2=O)CO1` (stereo not given), the z-score was -0.786 in assay [1]; -0.124 (inactive) in assay [2]; 0.665 (inactive) in assay [3]; 1.49 (inactive) in assay [5]; 0.205 (inactive) in assay [6]; -0.85 (inactive) in assay [7]. Further, the z-score is -2.63 (inactive) in assay [8] and 0.297 in assay [9]. The composite z-score was 0.523 (inactive) in assay [4] and -0.294 in assay [10].

For the compound `COc1ccc(-c2nc3c(c4c2C[C@H](C)OC4)CN(CCC(C)C)CC3)cc1`, the z-score in assay [1] was -0.182; in [2], -0.827 (inactive); in assay [3], -0.145 (inactive); in [5], 0.262 (inactive); in assay [6], 0.602 (inactive); in assay [7], 1.15 (inactive). The results for the z-score in assay [8] and in [9] were 0.479 (inactive) and -0.239, respectively. The composite z-score in assay [4] was -0.133 (inactive); in [10], -0.0559.

For `O=C(NN=C1C[C@@H](O)[C@@H](O)[C@@H]2[C@@H]3C(=O)N(c4cccc(Oc5ccccc5)c4)C(=O)[C@@H]3CC[C@@H]12)OCc1ccccc1`, the z-score in assay [1] was -0.198; in [2], 0.498 (inactive); in assay [3], 0.243 (inactive); in assay [5], 0.0942 (inactive); in assay [6], 0.775 (inactive); in [7], -0.134 (inactive). The z-score in [8] is -0.192 (inactive); in assay [9], 0.464. Further, the values for the composite z-score in [4] and in assay [10] were 0.351 (inactive) and -0.0506, respectively.

As to `C=C(COC)/C(=C/C[C@H](OC(=O)c1ccncc1)c1ccc(CO)o1)c1cc(C(=O)OC)ccc1OC`, the z-score in assay [1] was -0.0086; in assay [2], -0.154 (inactive); in assay [3] it was -0.486 (inactive); in assay [5], 1.11 (inactive); in [6], -0.328 (inactive); in [7] it was -0.268 (inactive). Also, the z-score in [8] was 0.0389 (inactive); in [9] it was 0.343. Moreover, the composite z-score in assay [4] was -1.02 (inactive); in assay [10], -0.168.

Regarding `CCOC(=O)NN=C1C[C@@H](O)[C@@H](O)[C@@H]2[C@@H]3C(=O)N(C[C@@H]4CCCO4)C(=O)[C@@H]3CC[C@@H]12`, the z-score is 0.208 in assay [1]; 0.623 (inactive) in assay [2]; -0.307 (inactive) in assay [3]; -0.674 (inactive) in [5]; 0.664 (inactive) in [6]; 0.914 (inactive) in [7]. Also, the z-score is 1.4 (inactive) in assay [8] and 0.0557 in assay [9]. Besides, the composite z-score in assay [4] is -0.851 (inactive); in [10] it was 0.0432.

`COC(=O)[C@@H]1CC[C@H](C)[C@@H](c2ccc(C)cc2)N1C(=O)c1ccc(C=NOC(C)CN2CCCCc3nc(C)c(C)cc32)cc1` (stereo not given in full): the z-score in assay [1] was 1.03; in [2] it was -0.104 (inactive); in [3], -0.725 (inactive); in assay [5], 0.642 (inactive); in assay [6], 0.984 (inactive); in [7], 0.419 (inactive). Also, the results for the z-score in assay [8] and in assay [9] were -0.27 (inactive) and -0.0629, respectively. For the same compound, the composite z-score in [4] is 0.613 (inactive); in [10], 0.147.

For the compound `CC(C)[Si]1(C(C)C)O[C@@H](c2ccccc2)c2cc(C3CC3)nc(-c3ccccc3)c21`, the z-score in assay [1] was 0.972; in [2], 0.0055 (inactive); in [3], 0.656 (inactive); in [5] it was 0.632 (inactive); in assay [6] it was -0.403 (inactive); in assay [7], -0.281 (inactive). Moreover, the z-score was -0.785 (inactive) in [8] and 0.21 in assay [9]. Further, the values for the composite z-score in [4] and in assay [10] were 0.45 (inactive) and 0.0785, respectively.

Turning to `CC(C)N1CC=CC23O[C@@H]4C=CCCOC(=O)C4[C@H]2C(=O)N(CCCCCCO)[C@@H]3C1=O` (stereo not given in full), the z-score in [1] was 0.973; in assay [2] it was 0.948 (inactive); in assay [3], 0.98 (inactive); in assay [5], 0.109 (inactive); in [6], 0.638 (inactive); in [7] it was 0.66 (inactive). Also, the values for the z-score in [8] and in assay [9] were 0.541 (inactive) and 0.937, respectively. Also, the composite z-score in assay [4] is -0.0439 (inactive); in assay [10], 0.694.

With `CC(=O)OC[C@H]1O[C@H](CCON=C(C)CCC(=O)OC[C@H]2O[C@H](C#Cc3ccccc3)C=C[C@@H]2Oc2ccc(C)cc2)C=C[C@@H]1OC(C)=O`, the z-score in [1] was -0.508; in assay [2] it was 0.511 (inactive); in assay [3] it was -0.795 (inactive); in assay [5] it was 0.405 (inactive); in [6] it was 0.661 (inactive); in [7], 0.674 (inactive). Also, the z-score was 0.59 (inactive) in assay [8] and -0.31 in assay [9]. For the same compound, the figures for the composite z-score in assay [4] and in assay [10] were -0.84 (inactive) and -0.241, respectively.

As for `C#C[C@@H](CC)O[Si](C#Cc1ccc(Oc2ccccc2)cc1)(C(C)C)C(C)C`, the z-score in assay [1] was -0.543; in assay [2], -0.87 (inactive); in assay [3], -0.613 (inactive); in assay [5] it was 0.833 (inactive); in assay [6] it was 0.898 (inactive); in [7], -0.568 (inactive). In addition, the z-score was -0.416 (inactive) in assay [8] and -1.1 in assay [9]. Also, the figures for the composite z-score in [4] and in [10] were -0.661 (inactive) and -0.0562, respectively.

In the case of `O=C(CS)NCCCCCNC(=O)[C@H]1C[C@H]2C(=O)N3CCC[C@H]3C(=O)N2[C@H]1c1cccc(OCCO)c1`, the z-score is 0.0716 in [1]; -0.358 (inactive) in assay [2]; 0.85 (inactive) in assay [3]; -0.667 (inactive) in [5]; 0.18 (inactive) in assay [6]; -0.201 (inactive) in assay [7]. The z-score in [8] is 0.36 (inactive); in assay [9], 0.472. Moreover, the composite z-score is 0.274 (inactive) in assay [4] and 0.0785 in assay [10].

For the origin of these results see PubChem BioAssay.
